Measured values: PubChem BioAssay (NCATS)
Results filed as inconclusive are left out. A number with no mark means an inactive call. Active and inactive are the calls of the source. Calls follow the shape of the dose curve; as a rule, active = well fitted curve in the direction sought with a large enough effect; inconclusive = small, poorly fitted or top-dose-only effect, or another doubt; inactive = no such curve, though single readings can be large or run the other way.

What follows are molecules tested against Metallo-beta-lactamase type 2 (Klebsiella pneumoniae) (UniProt C7C422) (assay: qHTS to identify inhibitors of the New Delhi Metallo-beta-lactamase (NDM): assay validation screen against the NCATS LOPAC Collection (AID 1794843)). Details: NDM-1 enzyme, nitrocefin hydrolysis, absorbance 485 nm; series mostly up to 38.4 µM; activity change, negative = inhibition: at the top concentration.
Sequence of Metallo-beta-lactamase type 2 (Klebsiella pneumoniae) (C7C422 whole entry, looked up): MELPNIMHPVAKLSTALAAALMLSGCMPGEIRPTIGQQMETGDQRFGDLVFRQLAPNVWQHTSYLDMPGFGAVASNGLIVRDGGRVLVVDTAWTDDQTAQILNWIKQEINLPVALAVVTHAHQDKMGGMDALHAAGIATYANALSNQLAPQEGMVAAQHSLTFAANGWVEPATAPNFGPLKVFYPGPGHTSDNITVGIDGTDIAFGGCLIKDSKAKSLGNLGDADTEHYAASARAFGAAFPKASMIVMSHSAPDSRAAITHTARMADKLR
Description: Assay Submitter (PI): James Inglese Ph.D., Patricia Dranchak Ph.D., Mahesh Aitha Ph.D.
Assay Development and Screening Technology Laboratory (ADST)
National Center for Advancing Translational Sciences (NCATS), Rockville, MD
National Institute of Health (NIH), Bethesda, Maryland
The metallo-beta-lactamases (MBL) are a main antibiotic resistance mechanism evolved by bacteria. There is an urgent clinical need for MBL inhibitors to mitigate this growing threat. To support a machine-based learning study, qHTS has been used to experimentally test inhibitors identified by prediction tools.
PROTOCOL TABLE (as described by Inglese et al., 2007)
SEQUENCE No. (e.g., 1, 2, 3, etc.); […] (e.g., enzyme, Incubation, Reagent, etc.); VALUE; DESCRIPTION
1; NDM-1; 4 uL of 3 nM enzyme in 50 mM HEPES (pH 7.0), 1 uM Zn2SO4, 0.01% Tween20; Use BioRaptr to dispense into Aurora black, clear bottom low base 1536-well plates
2; Compounds; 23 nL; Use Pin Tool (Wako) to transfer DMSO control and library compounds in DMSO
4; Reagent; 2 uL of 50 uM nitrocefin
6; Detector; Absorbance at 485 nm (bandwidth = 5 nm, 25 flashes/well) on Tecan Infinity
NOTES (numbers refer to sequence above)
1; Column 1 of each plate received assay buffer without enzyme and columns 2-48 received enzyme for a final assay concentration of 2 nM.
2; Control plate contained DMSO in columns 1, 2, 3, and 4.
3; Compound interaction with enzyme.
5; Substrate interaction with enzyme, plateau phase of kinetics.
6; Default reader settings were applied for absorbance read at 485 nm, bandwidth = 5 nm, 25 flashes/well.
Inglese J, Shamu CE, Guy RK. 2007. Reporting data from high-throughput screening of small-molecule libraries. Nat Chem Biol. doi:10.1038/nchembio0807-438
Yasgar A, Shinn P, Jadhav A, Auld D, Michael S, Zheng W, Austin CP, Inglese J, Simeonov A. 2008. Compound Management for Quantitative High-Throughput Screening. J Lab Autom 13:79 - 89. doi:10.1016/j.jala.2007.12.004
% is scaled to controls: 0 for no effect and ±100 for the full control effect.

SMILES | activity change, negative = inhibition [%] | outcome
CC1=C(CC(=O)O)c2cc(F)ccc2/C1=C\c1ccc(S(C)(=O)=O)cc1 | -0.84 | –
COc1ccc(Cl)cc1C(=O)NCCc1ccc(S(=O)(=O)NC(=O)NC2CCCCC2)cc1 | 3.55 | –
CC(C)NC[C@H](O)c1ccc(O)c(O)c1 | – | inactive
CNCC(O)c1ccc(O)c(O)c1 (stereo not given) | 1.09 | –
C[C@]12CC[C@@H]3c4ccc(O)cc4CC[C@H]3[C@@H]1CCC2=O | 0.127 | –
CSc1ccc2c(c1)N(CCC1CCCCN1C)c1ccccc1S2 (stereo not given) | -1.88 | –
CN1CCC[C@@H]1Cc1c[nH]c2ccc(CCS(=O)(=O)c3ccccc3)cc12 | 4.84 | –
CC(C)c1c(C(=O)Nc2ccccc2)c(-c2ccccc2)c(-c2ccc(F)cc2)n1CC[C@@H](O)C[C@@H](O)CC(=O)O | -2.21 | –
Nc1cc(=O)[nH]c(N)n1 | 0.914 | –
CCN(CC)CCNC(=O)c1c(C)[nH]c(/C=C2\C(=O)Nc3ccc(F)cc32)c1C | 11.7 | –
CN1CCN(C2Cc3ccccc3Sc3ccc(Cl)cc32)CC1 (stereo not given) | -2.07 | –
NC1[C@H]2CN(c3nc4c(cc3F)c(=O)c(C(=O)O)cn4-c3ccc(F)cc3F)C[C@@H]12 (stereo not given in full) | 3.68 | –
CC(CN(C)C)CN1c2ccccc2CCc2ccccc21 (stereo not given) | -0.198 | –
C[C@]12C[C@H](O)[C@H]3[C@@H](CCC4=CC(=O)CC[C@@]43C)[C@@H]1CC[C@@H]2C(=O)CO | 1.57 | –
CN(C)CCCN1c2ccccc2Sc2ccc(Cl)cc21 | 8.2 | –
Nc1ncnc2c1ncn2[C@@H]1O[C@H](CO)[C@@H](O)[C@H]1O | -2.17 | –
CN(C)CC[C@@H](c1ccc(Cl)cc1)c1ccccn1 | 0.148 | –
C[C@H]1O[C@@H](n2cc(F)c(=O)[nH]c2=O)[C@H](O)[C@@H]1O | -0.442 | –
CC(CN1c2ccccc2Sc2ccccc21)N(C)C (stereo not given) | -4.23 | –
C[C@H](NC(CCc1ccccc1)C(=O)O)C(=O)N1CCC[C@H]1C(=O)O (stereo not given in full) | -4.96 | –

SMILES | activity change, negative = inhibition [%] | outcome
N=c1c[n+](N2CCOCC2)[n-]o1 | -2.25 | –
COC(=O)C1=C(C)NC(C)=C(C(=O)OC)C1c1ccccc1[N+](=O)[O-] | 6.78 | –
CCCn1cnc2c1c(=O)n(CCCCC(C)=O)c(=O)n2C | -12.9 | –
CC(=O)OCC(=O)[C@@]1(O)CC[C@H]2[C@@H]3CCC4=CC(=O)CC[C@]4(C)[C@H]3C(=O)C[C@@]21C | 1.82 | –
NC(=O)c1ncn([C@@H]2O[C@H](CO)[C@@H](O)[C@H]2O)n1 | -19.4 | –
CC(=O)c1ccc2c(c1)N(CCCN(C)C)c1ccccc1S2 | 3.64 | –
Cc1c(O)cccc1C(=O)N[C@@H](CSc1ccccc1)[C@H](O)CN1C[C@H]2CCCC[C@H]2C[C@H]1C(=O)NC(C)(C)C | -0.919 | –
CNCCC(Oc1ccc(C(F)(F)F)cc1)c1ccccc1 (stereo not given) | -1.41 | –
CC1=C(CC(=O)O)c2cc(F)ccc2/C1=C\c1ccc(S(C)=O)cc1 (stereo not given) | -6.78 | –
CCN(CC)C(C)CN1c2ccccc2Sc2ccccc21 (stereo not given) | -0.567 | –
CCN(CC)CCNC(=O)c1cc(Cl)c(N)cc1OC | -2.15 | –
CCN(CC)CCCC(C)Nc1c2ccc(Cl)cc2nc2ccc(OC)cc12 (stereo not given) | -3.17 | –
OCCN1CCN(CCCN2c3ccccc3Sc3ccc(Cl)cc32)CC1 | 21 | –
CNCCCC1c2ccccc2C=Cc2ccccc21 | -5.17 | –
CCCCN(CCCC)CC(O)c1cc(Cl)cc2c1-c1ccc(Cl)cc1/C2=C/c1ccc(Cl)cc1 (stereo not given) | 3.64 | –
O=C1N=C(O)CN1/N=C/c1ccc(-c2ccc([N+](=O)[O-])cc2)o1 | 8.38 | –
CN(C)CCOC(C)(c1ccccc1)c1ccccn1 (stereo not given) | 16.4 | –
O=C1NC(=O)[C@@]2(CCOc3ccc(F)cc32)N1 | -1.09 | –
CC[C@H]1CN2CCc3cc(OC)c(OC)cc3[C@@H]2C[C@@H]1C[C@H]1NCCc2cc(OC)c(OC)cc21 | -3.61 | –
CN(C)CCC=C1c2ccccc2CCc2ccccc21 | 2.38 | –
